Assay results as given in PubChem BioAssay (NCATS).
Where “and” joins values, the source holds several entries; their conditions need not be identical. Equal values may be shown once. Results filed as inconclusive are left out. Entries that show only a call come without a potency. Calls of active or inactive are those of the source. The call rests on the fitted dose curve; in most records, active means well fitted curve in the direction sought with a large enough effect; inconclusive means small, poorly fitted or top-dose-only effect, or another doubt; inactive means no such curve, though single readings can be large; an effect the other way counts as inactive or inconclusive.

Legend:
[1] = target: Guanine nucleotide-binding protein G(i) subunit alpha-1 (Homo sapiens) (UniProt P63096); assay: qHTS Assay for Inhibitors of RGS12 GoLoco Motif Activity (Green Fluorophore) (AID 879);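 further: negative values mean loss of peptide binding seen as reduced polarization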
Method in brief: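 A drop in FITC polarization marked displacement of the FITC-tagged RGS12 GoLoco peptide (10 nM) from Gαi1 (50 nM). Compounds were incubated 10 min at room temperature in Tris pH 7.5 buffer containing 150 mM NaCl, 0.1 mM GDP and 0.05% NP40; unlabeled peptide titration served as control.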

[2] = target: Cytochrome P450 3A4 (Homo sapiens) (UniProt P08684); assay: qHTS Assay for Inhibitors and Substrates of Cytochrome P450 3A4 (AID 884); further: nearly all actives have a fitted effect of over 50% in size; further: potency means the concentration at half of the fitted maximal effect
Method in brief: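 Luminescent readout of luciferin produced by CYP3A4 (20 nM) dealkylation of Luciferin-PPXE, 25 uM (its KM). NADPH-driven reaction ran 60 min at RT after 10 min compound preincubation; data scaled to 57 uM ketoconazole as 100% inhibition.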

[3] = target: Cytochrome P450 3A4 (Homo sapiens) (UniProt P08684); assay: qHTS Assay for Activators of Cytochrome P450 3A4 (AID 885); further: nearly all actives have a fitted effect of over 65% in size
Method in brief: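 Using 20nM recombinant human CYP3A4 in potassium phosphate (200mM), substrate Luciferin-PPXE at 25uM, luminescent luciferin detection followed a 60-min RT NADPH reaction; data scaled to 57 uM ketoconazole.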

[4] = target: Cytochrome P450 2D6 (Homo sapiens) (UniProt P10635); assay: qHTS Assay for Inhibitors and Substrates of Cytochrome P450 2D6 (AID 891); further: nearly all actives have a fitted effect of over 60% in size; further: potency means the concentration at half of the fitted maximal effect
Method in brief: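 Luminescent read-out of luciferin formed by 5 nM human CYP2D6 demethylating 30 uM Luciferin-ME EGE (Km level) over 60 min at room temperature after NADPH regeneration addition. Data normalized to full inhibition by 1.43 uM quinidine.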

Chain of Guanine nucleotide-binding protein G(i) subunit alpha-1 (Homo sapiens) (P63096 whole entry, looked up): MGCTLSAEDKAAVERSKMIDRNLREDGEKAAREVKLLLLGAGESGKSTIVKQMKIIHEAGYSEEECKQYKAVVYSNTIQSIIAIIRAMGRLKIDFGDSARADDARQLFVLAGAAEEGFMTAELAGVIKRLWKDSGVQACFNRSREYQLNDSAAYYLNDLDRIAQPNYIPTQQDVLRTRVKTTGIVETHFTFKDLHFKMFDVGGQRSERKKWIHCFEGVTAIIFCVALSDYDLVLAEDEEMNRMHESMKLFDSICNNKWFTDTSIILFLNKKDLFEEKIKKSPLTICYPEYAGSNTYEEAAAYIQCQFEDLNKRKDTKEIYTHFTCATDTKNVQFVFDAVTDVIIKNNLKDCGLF
Chain of Cytochrome P450 3A4 (Homo sapiens) (P08684 whole entry, looked up): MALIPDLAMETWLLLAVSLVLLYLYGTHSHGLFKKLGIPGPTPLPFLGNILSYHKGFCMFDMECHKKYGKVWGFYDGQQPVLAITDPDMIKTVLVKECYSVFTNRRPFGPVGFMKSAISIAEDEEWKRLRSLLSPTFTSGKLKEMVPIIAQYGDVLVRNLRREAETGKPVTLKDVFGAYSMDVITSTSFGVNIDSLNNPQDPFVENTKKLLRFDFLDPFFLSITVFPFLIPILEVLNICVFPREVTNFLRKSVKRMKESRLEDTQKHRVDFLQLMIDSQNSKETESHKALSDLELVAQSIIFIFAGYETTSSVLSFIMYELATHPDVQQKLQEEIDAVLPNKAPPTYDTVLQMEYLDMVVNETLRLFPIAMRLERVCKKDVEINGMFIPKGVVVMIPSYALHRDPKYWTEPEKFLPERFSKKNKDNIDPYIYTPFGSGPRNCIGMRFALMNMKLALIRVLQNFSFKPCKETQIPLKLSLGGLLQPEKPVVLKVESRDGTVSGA
Chain of Cytochrome P450 2D6 (Homo sapiens) (P10635 whole entry, looked up): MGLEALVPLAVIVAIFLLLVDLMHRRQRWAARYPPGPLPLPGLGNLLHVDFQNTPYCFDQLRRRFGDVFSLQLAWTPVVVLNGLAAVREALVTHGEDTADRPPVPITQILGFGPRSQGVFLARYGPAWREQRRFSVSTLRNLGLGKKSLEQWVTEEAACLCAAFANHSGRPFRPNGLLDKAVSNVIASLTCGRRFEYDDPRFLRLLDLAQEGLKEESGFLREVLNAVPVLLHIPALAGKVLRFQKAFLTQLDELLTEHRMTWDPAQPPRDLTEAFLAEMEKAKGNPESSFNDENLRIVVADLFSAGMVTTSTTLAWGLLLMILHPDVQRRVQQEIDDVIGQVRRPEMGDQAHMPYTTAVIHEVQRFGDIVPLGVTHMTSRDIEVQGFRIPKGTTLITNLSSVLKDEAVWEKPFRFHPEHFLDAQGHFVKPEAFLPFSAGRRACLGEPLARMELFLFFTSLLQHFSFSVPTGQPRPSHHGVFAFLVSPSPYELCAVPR

Structure (SMILES) | Potency [1] | Potency [2] | Potency [3] | Potency [4]
O=C1NC(=O)c2cc(Nc3ccccc3)c(Nc3ccccc3)cc21 | inactive | 1.58 µM (active) | inactive | 
CCCn1c(=O)c2c(ncn2C)n(CCC)c1=O | inactive |  | inactive | 
CC(C)Cn1c(=O)n(C)c(=O)c2[nH]cnc21 | inactive | 3.98 µM (active) and 15.8 µM (active) and 12.6 µM (active) | inactive | 
Nc1nc2c(cnn2CCc2ccccc2)c2nc(-c3ccco3)nn12 |  | 31.6 µM (active) | inactive | 
O=C(OCCN1CCOCC1)C1(c2ccccc2)CCCCC1 | inactive | 3.16 µM (active) and 1.58 µM (active) | inactive | 
c1ccc(C2CN3CCSC3=N2)cc1 (stereo unspecified) |  | inactive |  | 
CC[C@H](NC(=O)c1c(C)c(-c2ccccc2)nc2ccccc12)c1ccccc1 | inactive |  |  | inactive
CSC(=N)N |  |  |  | 50.1 nM (active)
CCCCCCCCCCC(C)(C)C(=O)Nc1c(OC)cc(OC)cc1OC |  | 7.94 µM (active) |  | 
COc1ccccc1N1CCN(CCCCNC(=O)c2ccc3ccccc3c2)CC1 | inactive |  |  | 3.16 µM (active) and 3.98 µM (active)
NC1(C(=O)O)CCCCC1 | inactive |  |  | inactive
CC1=C(/C=C/C(C)=C/C=C/C(C)=C\C(=O)O)C(C)(C)CCC1 |  | inactive |  | 
CN[C@H](CC(=O)O)C(=O)O | inactive | inactive |  | inactive
CCCc1c(-c2ccc(O)cc2)nn(-c2ccc(O)cc2)c1-c1ccc(O)cc1 | inactive | 2.51 µM (active) |  | 39800 nM (active)
Nc1ncnc2c1ncn2C1CCCC1 | inactive |  | inactive | 
